Results: PubChem BioAssay (EPA / NIEHS)
Several values for one entry are separate records, joined by “and”; a condition that tells them apart may be missing. Identical values can stand only once. Activity calls are given as the source filed them. The calls were made as follows: active = hit-call score of the fitted dose curve at least 0.9, where 1 is the maximum; inactive = score below 0.9.

Read-out: Collagen III, COL3A1 (gene 1281)
Experiment: BSK_hDFCGF_CollagenIII: BioMAP Diversity Plus: hDFCGF Assay for Collagen III Biomarker Activity (AID 2283056)
Details: primary human foreskin fibroblasts; actives raise or lower the signal
Experimental: BSK_hDFCGF is a cell-based, multiplexed-readout assay that uses foreskin fibroblast, a human skin primary cell, with measurements taken at 24 hours after chemical dosing in a 96-well plate.BSK_hDFCGF_CollagenIII is an assay component measured in the BSK_hDFCGF assay. It measures Collagen antibody related to regulation of gene expression using ELISA technology.Data from the assay component BSK_hDFCGF_CollagenIII was analyzed into 1 assay endpoint. This assay endpoint, BSK_hDFCGF_CollagenIII, was analyzed with bidirectional fitting relative to DMSO as the negative control and baseline of activity. Using a type of binding reporter, gain or loss-of-signal activity can be used to understand changes in the signaling as they relate to the gene COL3A1. Furthermore, this assay endpoint can be referred to as a primary readout, because this assay has produced multiple assay endpoints where this one serves a signaling function. To generalize the intended target to other relatable targets, this assay endpoint is annotated to the cell adhesion molecules intended target family, where the subfamily is collagen.
The levels of cell surface (or secreted, indicated by the prefix "s") biomarker endpoints were measured by ELISA. Overt cytotoxicity to cells in confluent adherent cultures (all systems other than the BT system) was assessed by measuring total protein levels using sulforhodamine B (SRB) staining in parallel cultures at the time of biomarker measurements, indicated as SRB endpoints. For proliferation assays for adherent cell types, individual cell types are cultured at sub-confluence and relative cell numbers quantified by SRB staining at time points optimized for each system (48 h: 3C and CASM3C systems; 72 h: BT and HDF3CGF systems; 96 h: SAg system). SRB was performed by staining cells with 0.1% SRB after fixation with 10% TCA and reading wells at 560 nm.Viability and proliferation of PBMC (T cells) was quantified by Alamar Blue reduction for the SAg and BT systems. For PBMC viability (referred to as PBMC Cytotoxicity within the assay endpoint names), cells were plated (75,000/well in a 96-well plate) and then chemical samples added for 1 h before addition of activators, SEB and TSST-1 (20 ng/mL final concentration each). Cells were incubated for 90 h. Then, Alamar Blue (20 uL/well) (Invitrogen, Cat DAL1100) was added for 6 h, and the plates were read with a fluorescence microplate reader at 546/580 nm (excitation/emission). For PBMC proliferation, cells were plated and activated as above but incubated for only 16 h prior to addition of Alamar Blue. Plates were read after 6 h.

Structure (SMILES)	outcome	AC50
CC1=NN(c2ccccc2)C(=O)C1	inactive	–
O=C(c1ccccc1)c1ccccc1	inactive	–
COC1=CC(=O)C[C@@H](C)[C@]12Oc1c(Cl)c(OC)cc(OC)c1C2=O	inactive	–
C[C@]12CC[C@@H]3c4ccc(O)cc4CC[C@H]3[C@@H]1C[C@@H](O)[C@@H]2O	inactive	–
CCCCCc1ccc(O)cc1	–	12.5 µM (active)
Cc1ccc(C(=O)c2ccccc2)cc1	–	33.8 µM (active)
OCCN1CN(CCO)CN(CCO)C1	inactive	–
CN(C)CCOC(c1ccccc1)c1ccccc1	inactive	–
Cc1[nH]nc2c1N=C(c1ccccc1Cl)c1cc([N+](=O)[O-])ccc1N2	inactive	–
CCCCCCCCCCCC	–	9.2 µM (active) and 5.67 µM (active)
CC[N+](CC)(CC)Cc1ccccc1	inactive	–
CN(CCO)S(=O)(=O)C(F)(F)C(F)(F)C(F)(F)C(F)(F)C(F)(F)C(F)(F)C(F)(F)C(F)(F)F	inactive	–
CCCCC=O	inactive	–
CCCCc1oc2ccccc2c1C(=O)c1cc(I)c(OCCN(CC)CC)c(I)c1	–	7.23 µM (active)
CCCCC(CC)C(=O)OCCOCCOCCOCCOC(=O)C(CC)CCCC (stereo not given)	inactive	–
CCCCCCCCCCCCCCCCCC[N+](C)(C)Cc1ccccc1	–	0.355 µM (active)
O=P(O)(O)CCC(F)(F)C(F)(F)C(F)(F)C(F)(F)C(F)(F)C(F)(F)C(F)(F)C(F)(F)F	–	11.7 µM (active) and 9.02 µM (active)
Cc1cccc2c1ccc1ccccc12	inactive	–
CN(C)c1ccc(C(=C2C=CC(=[N+](C)C)C=C2)c2ccccc2)cc1	–	1.23 µM (active)
O=C(O)C(F)(F)OC(F)(F)C(F)(F)OC(F)(F)C(F)(F)OC(F)(F)C(F)(F)C(F)(F)C(F)(F)F	–	10.9 µM (active) and 9.27 µM (active)

Structure (SMILES)	outcome	AC50
O=C(NCc1ncc(C(F)(F)F)cc1Cl)c1c(Cl)cccc1Cl	inactive	–
CCCCCCCCCCCCOS(=O)(=O)O	inactive	–
O=C(O)CCC(F)(F)C(F)(F)C(F)(F)C(F)(F)C(F)(F)F	inactive	–
N=C(N)c1ccc(OCCCCCOc2ccc(C(=N)N)cc2)cc1	inactive	–
COc1cccc(O)c1	inactive	–
COCN(COC)c1nc(N(COC)COC)nc(N(COC)COC)n1	inactive	–
O=C1OC2(c3ccccc31)c1cc(I)c(O)c(I)c1Oc1c2cc(I)c(O)c1I	–	3.75 µM (active)
CC(C)(C)c1ccc(O)c(O)c1	–	34.7 µM (active)
NC(=NCCCCCCN=C(N)/N=C(\N)Nc1ccc(Cl)cc1)/N=C(\N)Nc1ccc(Cl)cc1	–	1.18 µM (active)
C=CC(C)(CCC=C(C)C)OC(C)=O (stereo not given)	inactive	–
O=C1c2ccc(O)c(O)c2C(=O)c2c(O)ccc(O)c21	inactive	–
CCCCC(CC)C(=O)O (stereo not given)	inactive	–
OCC(F)(F)C(F)(F)C(F)(F)C(F)(F)C(F)(F)C(F)(F)C(F)(F)C(F)(F)C(F)(F)C(F)(F)C(F)(F)F	–	58 nM (active) and 74.1 nM (active)
Cc1ccc(N=Nc2c(O)ccc3ccccc23)c(C)c1	–	6.8 µM (active)
CS(=O)(=O)c1ccc([C@@H](CC2CCCC2)C(=O)Nc2cnccn2)cc1Cl	inactive	–
Oc1c(Cl)cc(Cl)cc1Sc1cc(Cl)cc(Cl)c1O	–	1.39 µM (active) and 455 nM (active)
O=C(O)CCC(F)(F)C(F)(F)C(F)(F)C(F)(F)C(F)(F)C(F)(F)F	inactive	–
OCC(CO)(CBr)CBr	inactive	–
CN(Cc1cnc2nc(N)nc(N)c2n1)c1ccc(C(=O)N[C@@H](CCC(=O)O)C(=O)O)cc1	inactive	–
Oc1cc2ccccc2cc1O	–	20 µM (active)
